Assay results: PubChem BioAssay (EPA / NIEHS)
Inconclusive results are not listed. Activity calls are given as the source filed them. Rule for the calls: active = hit-call score of the fitted dose curve at least 0.9, where 1 is the maximum; inconclusive = response in the unintended direction; inactive = score below 0.9.

assay: ACEA_AR_agonist_AUC_viability: ACEA Biosciences xCELLigence Real-Time Cell Analysis on Androgen Receptor Agonism for Viability (AID 2283775);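 for AC50: viability read 80 hours after compound addition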
Summary of the method: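 Read-out is area under the impedance curve at 80 h post-dose in 22Rv1 cells, with DMSO as baseline and signal loss taken as reduced viability. Compounds ran in duplicate from 100 uM final.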

**Q.** With Clc1ccc(C(c2ccccc2Cl)C(Cl)Cl)cc1 (stereo not drawn) as the compound, how does the outcome read?
**A.** Its outcome is “inactive”.

**Q.** With CC1CCC(C(C)C)C(O)C1 (stereo not drawn) as the compound, how does the outcome read?
**A.** The outcome was “inactive”.

**Q.** For CCCCCCCC/C=C\CCCCCCCC(=O)OCC, which outcome is on record?
**A.** Its outcome is “inactive”.

**Q.** With CCCOCCO as the compound, how does the outcome read?
**A.** The outcome was “inactive”.

**Q.** For OCC(O)c1ccccc1 (stereo not drawn), which outcome is on record?
**A.** The outcome was “inactive”.

**Q.** Which AC50 does the source give for O=[N+]([O-])c1ccc(O)cc1C(F)(F)F here?
**A.** Its AC50 is 12.3 µM (active).

**Q.** Which AC50 does the source give for C[C@H]1O[C@@H](O[C@H]2[C@@H](O)C[C@H](O[C@H]3[C@@H](O)C[C@H](O[C@H]4CC[C@@]5(C)[C@H](CC[C@@H]6[C@@H]5C[C@@H](O)[C@]5(C)[C@@H](C7=CC(=O)OC7)CC[C@]65O)C4)O[C@@H]3C)O[C@@H]2C)C[C@H](O)[C@@H]1O here?
**A.** Its AC50 is 0.00928 µM (active).

**Q.** With C[Si](C)(C)O[Si](C)(C)C as the compound, how does the outcome read?
**A.** The outcome was “inactive”.

**Q.** For CCCCCCCCCCCCCCN(CCO)CCO, which AC50 is on record?
**A.** Its AC50 is 23.7 µM (active).

**Q.** Which outcome does the source give for CC1CC(O)CC(C)(C)C1 (stereo not drawn) here?
**A.** The outcome was “inactive”.

**Q.** For CCCCCC(C)=O, which outcome is on record?
**A.** The outcome was “inactive”.

**Q.** Which outcome does the source give for O=C1OC(=O)c2c(Cl)c(Cl)c(Cl)c(Cl)c21 here?
**A.** The outcome was “inactive”.

**Q.** For Nc1ccc(N)c2c1C(=O)c1ccccc1C2=O, which AC50 is on record?
**A.** The AC50 was 9.05 µM (active).

**Q.** With CCOC(=O)[C@@H](C)Oc1ccc(Oc2nc3ccc(Cl)cc3o2)cc1 as the compound, how does the AC50 read?
**A.** The AC50 was 5.36 µM (active).

**Q.** Which outcome does the source give for Cc1cc(=O)oc2cc(N(C)C)ccc12 here?
**A.** Its outcome is “inactive”.

**Q.** For OCCc1ccccc1, which outcome is on record?
**A.** Its outcome is “inactive”.

**Q.** With CCCCOC(=O)CCCCCCCC(=O)OCCCC as the compound, how does the outcome read?
**A.** Its outcome is “inactive”.

**Q.** With CC(C)CCCCCCc1ccc(OCCOCCO)cc1 as the compound, how does the outcome read?
**A.** The outcome was “inactive”.

**Q.** With CCCCCCCCCCCCCC(=O)OCC(O)CO (stereo not drawn) as the compound, how does the outcome read?
**A.** Its outcome is “inactive”.

**Q.** With C=C(C)[C@@H]1CC=C(C)C(=O)C1 as the compound, how does the outcome read?
**A.** Its outcome is “inactive”.

**Q.** Which outcome does the source give for CCCC(=O)OC(C)(C)Cc1ccccc1 here?
**A.** The outcome was “inactive”.

assay: ACEA_AR_antagonist_AUC_viability: ACEA Biosciences xCELLigence Real-Time Cell Analysis on Androgen Receptor Antagonism for Viability (AID 2283776);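 note: 22Rv1 human prostate cancer cells growing on impedance electrode plates; area under impedance growth curve at 80 h after dosing as viability; hits lower the growth signal relative to DMSO meaning cytotoxicity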
Summary of the method: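 22Rv1 prostate cells, continuous dosing up to 100 uM final (0.5% DMSO max), duplicate plates. Growth measured by impedance; AUC at 80 h, loss of signal vs DMSO.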

**Q.** Which outcome does the source give for Clc1ccc(C(c2ccccc2Cl)C(Cl)Cl)cc1 (stereo not drawn) here?
**A.** Its outcome is “inactive”.

**Q.** Which outcome does the source give for CC1CCC(C(C)C)C(O)C1 (stereo not drawn) here?
**A.** Its outcome is “inactive”.

**Q.** Which outcome does the source give for CCCCCCCC/C=C\CCCCCCCC(=O)OCC here?
**A.** The outcome was “inactive”.

**Q.** Which outcome does the source give for CC(=O)O[C@H]1C[C@@H]2CC[C@@]1(C)C2(C)C here?
**A.** The outcome was “inactive”.

**Q.** For CCCOCCO, which outcome is on record?
**A.** The outcome was “inactive”.

**Q.** With OCC(O)c1ccccc1 (stereo not drawn) as the compound, how does the outcome read?
**A.** The outcome was “inactive”.

**Q.** Which outcome does the source give for ON=C1CCCCC1 here?
**A.** Its outcome is “inactive”.

**Q.** For O=[N+]([O-])c1ccc(O)cc1C(F)(F)F, which AC50 is on record?
**A.** The AC50 was 12.9 µM (active).

**Q.** Which AC50 does the source give for C[C@H]1O[C@@H](O[C@H]2[C@@H](O)C[C@H](O[C@H]3[C@@H](O)C[C@H](O[C@H]4CC[C@@]5(C)[C@H](CC[C@@H]6[C@@H]5C[C@@H](O)[C@]5(C)[C@@H](C7=CC(=O)OC7)CC[C@]65O)C4)O[C@@H]3C)O[C@@H]2C)C[C@H](O)[C@@H]1O here?
**A.** Its AC50 is 0.0148 µM (active).

**Q.** With C[Si](C)(C)O[Si](C)(C)C as the compound, how does the outcome read?
**A.** Its outcome is “inactive”.

**Q.** For CCCCCCCCCCCCCCN(CCO)CCO, which AC50 is on record?
**A.** Its AC50 is 28.4 µM (active).

**Q.** For CC1CC(O)CC(C)(C)C1 (stereo not drawn), which outcome is on record?
**A.** Its outcome is “inactive”.

**Q.** With Cc1ccc(S(N)(=O)=O)cc1 as the compound, how does the outcome read?
**A.** Its outcome is “inactive”.

**Q.** For CCCCCC(C)=O, which outcome is on record?
**A.** The outcome was “inactive”.

**Q.** With O=C1OC(=O)c2c(Cl)c(Cl)c(Cl)c(Cl)c21 as the compound, how does the outcome read?
**A.** Its outcome is “inactive”.

**Q.** For Nc1ccc(N)c2c1C(=O)c1ccccc1C2=O, which AC50 is on record?
**A.** The AC50 was 12.7 µM (active).

**Q.** Which outcome does the source give for COC(=O)c1ccc(C)cc1C1=NC(C)(C(C)C)C(=O)N1 (stereo not drawn) (tested in a mixture with another compound) here?
**A.** Its outcome is “inactive”.

**Q.** For CCOC(=O)[C@@H](C)Oc1ccc(Oc2nc3ccc(Cl)cc3o2)cc1, which outcome is on record?
**A.** Its outcome is “inactive”.

**Q.** With Cc1cc(=O)oc2cc(N(C)C)ccc12 as the compound, how does the AC50 read?
**A.** The AC50 was 0.177 µM (active).

**Q.** For C=C[Si]1(C)O[Si](C)(C=C)O[Si](C)(C=C)O[Si](C)(C=C)O1 (stereo not drawn), which outcome is on record?
**A.** Its outcome is “inactive”.

**Q.** For O=C(CC(=O)c1ccccc1)c1ccccc1, which outcome is on record?
**A.** Its outcome is “inactive”.

**Q.** For O=C(c1ccccc1)C(O)c1ccccc1 (stereo not drawn), which outcome is on record?
**A.** Its outcome is “inactive”.

**Q.** Which outcome does the source give for OCCc1ccccc1 here?
**A.** The outcome was “inactive”.

**Q.** For CCCCOC(=O)CCCCCCCC(=O)OCCCC, which outcome is on record?
**A.** Its outcome is “inactive”.

**Q.** For C=C1C[C@]23C[C@@]1(O)CC[C@H]2[C@@]12C=C[C@H](O)[C@@](C)(C(=O)O1)[C@H]2[C@@H]3C(=O)O, which outcome is on record?
**A.** The outcome was “inactive”.

**Q.** For CC(C)c1ccccc1O, which outcome is on record?
**A.** The outcome was “inactive”.

**Q.** Which outcome does the source give for CCCCC(CC)COC(C)=O (stereo not drawn) here?
**A.** Its outcome is “inactive”.

**Q.** For CC(C)CCCCCCc1ccc(OCCOCCO)cc1, which outcome is on record?
**A.** The outcome was “inactive”.

**Q.** For CCCCCCCCCCCC(=O)OCC(O)CO (stereo not drawn), which outcome is on record?
**A.** Its outcome is “inactive”.

**Q.** For CCCCCCCCCCCCCC(=O)OCC(O)CO (stereo not drawn), which outcome is on record?
**A.** Its outcome is “inactive”.

**Q.** Which outcome does the source give for C=C(C)[C@@H]1CC=C(C)C(=O)C1 here?
**A.** The outcome was “inactive”.

**Q.** For CCCC(=O)OC(C)(C)Cc1ccccc1, which outcome is on record?
**A.** Its outcome is “inactive”.
